Experimental data as given in PubChem BioAssay (NCATS).
Records with an inconclusive call do not appear. Activity calls are given as the source filed them. Calls follow the shape of the dose curve; as a rule, active = well fitted cell-killing curve with a large enough effect; inconclusive = small, poorly fitted or top-dose-only effect, or effect the other way; inactive = flat fitted curve, though single readings scatter.

Key:
Assay in all cases: Primary qHTS to identify gynecologic anti-cancer compounds using libraries of approved drugs and bioactive compounds (AID 1345084); also: nearly all actives have a fitted effect of over 55% in size
C33A = conditions: Gynecologic cancer cell panel viability, ATPlite luminescence, 48 h; series mostly up to 57.5 µM
Summary of the method: (§1)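 ATP-based viability (ATPlite), 1,000 cells/well, 16 h pre-incubation, 48 h compound at 37 C, 5% CO2, 15 min RT before read.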

CAOV3 = conditions: Gynecologic cancer cell panel viability, ATPlite luminescence, 48 h; series mostly up to 57.5 µM
Summary of the method: as §1

CASKI = conditions: Gynecologic cancer cell panel viability, ATPlite luminescence, 48 h; series mostly up to 57.5 µM
Summary of the method: as §1

Es-2 = conditions: Gynecologic cancer cell panel viability, ATPlite luminescence, 48 h; series mostly up to 57.5 µM
Summary of the method: as §1

HeLa = conditions: Gynecologic cancer cell panel viability, ATPlite luminescence, 48 h; series mostly up to 57.5 µM
Summary of the method: as §1

Hek293T = conditions: Gynecologic cancer cell panel viability, ATPlite luminescence, 48 h, control line for the selectivity index; series mostly up to 57.5 µM
Summary of the method: as §1

JEG-3 = conditions: Gynecologic cancer cell panel viability, ATPlite luminescence, 48 h; series mostly up to 57.5 µM
Summary of the method: as §1

OV90 = conditions: Gynecologic cancer cell panel viability, ATPlite luminescence, 48 h; series mostly up to 57.5 µM
Summary of the method: as §1

PA-1 = conditions: Gynecologic cancer cell panel viability, ATPlite luminescence, 48 h; series mostly up to 57.5 µM
Summary of the method: as §1

SKOV3 = conditions: Gynecologic cancer cell panel viability, ATPlite luminescence, 48 h; series mostly up to 57.5 µM
Summary of the method: as §1

Tov-21-G = conditions: Gynecologic cancer cell panel viability, ATPlite luminescence, 48 h; series mostly up to 57.5 µM
Summary of the method: as §1

Tov112D = conditions: Gynecologic cancer cell panel viability, ATPlite luminescence, 48 h; series mostly up to 57.5 µM
Summary of the method: as §1
% is scaled to controls: 0 for no effect and ±100 for the full control effect.

COc1ccc(CNC(=O)c2cc(-c3cncc(C)c3)ncc2-c2nccs2)nc1OC
inactive: Potency (C33A) | Potency (CAOV3) | Potency (CASKI) | Potency (Es-2) | Potency (HeLa) | Potency (Hek293T) | Potency (JEG-3) | Potency (OV90) | Potency (PA-1) | Potency (SKOV3) | Potency (Tov-21-G) | Potency (Tov112D)

O=C(O)c1c(O)c(-c2ccccc2)nc2ccccc12
inactive: Potency (C33A) | Potency (CAOV3) | Potency (CASKI) | Potency (Es-2) | Potency (HeLa) | Potency (Hek293T) | Potency (JEG-3) | Potency (OV90) | Potency (PA-1) | Potency (SKOV3) | Potency (Tov-21-G) | Potency (Tov112D)

C=CC(C)(O)CC/C=C(\C)C(=O)OC1C(O)C(CO)OC(OC(=O)C23CCC(C)(C)CC2C2=CCC4C5(C)CCC(OC6OC(COC7OCC(OC(C)=O)C(O)C7OC7OC(COC(C)=O)C(O)C(O)C7O)C(O)C(O)C6O)C(C)(C)C5CCC4(C)C2(C)C(O)C3O)C1OC1OCC(OC2OCC(O)C(OC3OCC(O)C(O)C3O)C2O)C(O)C1O (stereo not given)
inactive: activity change, negative = cytotoxicity (C33A) 7.05% [at 6.55 µM] | activity change, negative = cytotoxicity (CAOV3) -2.2% [at 6.55 µM] | activity change, negative = cytotoxicity (CASKI) -3.55% [at 6.55 µM] | activity change, negative = cytotoxicity (Es-2) 1.1% [at 6.55 µM] | activity change, negative = cytotoxicity (HeLa) 16.6% [at 6.55 µM] | activity change, negative = cytotoxicity (Hek293T) 1.48% [at 6.55 µM] | activity change, negative = cytotoxicity (JEG-3) -3.21% [at 6.55 µM] | activity change, negative = cytotoxicity (OV90) -14.1% [at 6.55 µM] | activity change, negative = cytotoxicity (PA-1) -0.479% [at 6.55 µM] | activity change, negative = cytotoxicity (SKOV3) 20.9% [at 6.55 µM] | activity change, negative = cytotoxicity (Tov-21-G) 0.14% [at 6.55 µM] | activity change, negative = cytotoxicity (Tov112D) -2.19% [at 6.55 µM]

CC1CCC2(C(=O)O)CCC3(C)C(=CCC4C5(C)CCC(O)C(C)(CO)C5CCC43C)C2C1(C)O (stereo not given)
inactive: Potency (C33A) | Potency (CAOV3) | Potency (CASKI) | Potency (Es-2) | Potency (HeLa) | Potency (Hek293T) | Potency (JEG-3) | Potency (OV90) | Potency (PA-1) | Potency (SKOV3) | Potency (Tov-21-G) | Potency (Tov112D)

CC(=O)CC1CCC(C(C)C(=O)OCC(O)CO)O1 (stereo not given)
inactive: Potency (C33A) | Potency (CAOV3) | Potency (CASKI) | Potency (Es-2) | Potency (HeLa) | Potency (Hek293T) | Potency (JEG-3) | Potency (OV90) | Potency (PA-1) | Potency (SKOV3) | Potency (Tov-21-G) | Potency (Tov112D)

COC(=O)C[C@H]1C(C)(C)[C@H](OC(C)=O)C2CC3=C4CC(=O)O[C@@H](c5ccoc5)[C@]4(C)CCC3[C@@]1(C)C2=O (stereo not given in full)
inactive: Potency (C33A) | Potency (CAOV3) | Potency (CASKI) | Potency (Es-2) | Potency (HeLa) | Potency (Hek293T) | Potency (JEG-3) | Potency (OV90) | Potency (PA-1) | Potency (SKOV3) | Potency (Tov-21-G) | Potency (Tov112D)

COc1cc2c(cc1O)[C@H](c1ccc(O[C@@H]3O[C@H](CO)[C@@H](O)[C@H](O)[C@H]3O)c(OC)c1)[C@@H](CO)[C@](O)(CO)C2
inactive: Potency (C33A) | Potency (CAOV3) | Potency (CASKI) | Potency (Es-2) | Potency (HeLa) | Potency (Hek293T) | Potency (JEG-3) | Potency (OV90) | Potency (PA-1) | Potency (SKOV3) | Potency (Tov-21-G) | Potency (Tov112D)

CC1(C)CCC[C@]2(C)[C@H]3CC(=O)O[C@]3(C)CC[C@@H]12
inactive: Potency (C33A) | Potency (CAOV3) | Potency (CASKI) | Potency (Es-2) | Potency (HeLa) | Potency (Hek293T) | Potency (JEG-3) | Potency (OV90) | Potency (PA-1) | Potency (SKOV3) | Potency (Tov-21-G) | Potency (Tov112D)

C/C1=C\CC[C@]2(C)O[C@@H]2[C@H](O)[C@H](C(C)C)[C@H](OC(=O)/C=C/c2ccccc2)C1
inactive: Potency (C33A) | Potency (CAOV3) | Potency (CASKI) | Potency (Es-2) | Potency (HeLa) | Potency (Hek293T) | Potency (JEG-3) | Potency (OV90) | Potency (PA-1) | Potency (SKOV3) | Potency (Tov-21-G) | Potency (Tov112D)

CC(=O)OC[C@H]1O[C@H](O[C@]2(CO)O[C@H](CO)[C@@H](OC(=O)/C=C/c3ccccc3)[C@@H]2O)[C@H](O)[C@@H](O)[C@@H]1O
inactive: Potency (C33A) | Potency (CAOV3) | Potency (CASKI) | Potency (Es-2) | Potency (HeLa) | Potency (Hek293T) | Potency (JEG-3) | Potency (OV90) | Potency (PA-1) | Potency (SKOV3) | Potency (Tov-21-G) | Potency (Tov112D)

CC1CCCCN1S(=O)(=O)c1ccc(N2CCCC2=O)cc1 (stereo not given)
inactive: Potency (C33A) | Potency (CAOV3) | Potency (CASKI) | Potency (Es-2) | Potency (HeLa) | Potency (Hek293T) | Potency (JEG-3) | Potency (OV90) | Potency (PA-1) | Potency (SKOV3) | Potency (Tov-21-G) | Potency (Tov112D)

CN1CCc2nc(C(=O)N[C@@H]3C[C@@H](C(=O)N(C)C)CC[C@@H]3NC(=O)C(=O)Nc3ccc(Cl)cn3)sc2C1
inactive: Potency (C33A) | Potency (CAOV3) | Potency (CASKI) | Potency (Es-2) | Potency (HeLa) | Potency (Hek293T) | Potency (JEG-3) | Potency (OV90) | Potency (PA-1) | Potency (SKOV3) | Potency (Tov-21-G) | Potency (Tov112D)

CC(=O)NC1C(OC(C)(C)C2CCC3(C)C=C(C4CCC5C4(C)CC(O)C4OC(C(C)(C)O)CCC45C)CCC3O2)OC(CO)C(O)C1O (stereo not given)
inactive: Potency (C33A) | Potency (CAOV3) | Potency (CASKI) | Potency (Es-2) | Potency (HeLa) | Potency (Hek293T) | Potency (JEG-3) | Potency (OV90) | Potency (PA-1) | Potency (SKOV3) | Potency (Tov-21-G) | Potency (Tov112D)

COCCOc1ccc(N2CCN(CCn3ncc4c3nc(N)n3nc(-c5ccco5)nc43)CC2)cc1
inactive: Potency (C33A) | Potency (CAOV3) | Potency (CASKI) | Potency (Es-2) | Potency (HeLa) | Potency (Hek293T) | Potency (JEG-3) | Potency (OV90) | Potency (PA-1) | Potency (SKOV3) | Potency (Tov-21-G) | Potency (Tov112D)

CCOc1cc(C)c(Cl)cc1S(=O)(=O)n1cnc2ccccc21
inactive: Potency (C33A) | Potency (CAOV3) | Potency (CASKI) | Potency (Es-2) | Potency (HeLa) | Potency (Hek293T) | Potency (JEG-3) | Potency (OV90) | Potency (PA-1) | Potency (SKOV3) | Potency (Tov-21-G) | Potency (Tov112D)
